Source: PubChem BioAssay AID940 (Emory University Molecular Libraries Screening Center, 2007)
Among all 260,000 compounds or so, about 2,200 (0.85%) were called active. This is one part of a sample in which actives are shown more often than they occur. A number with no mark means an inactive call.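 The calls were made as follows: active = compounds whose cAMP rise, as percent of the full-agonist control response, exceeds 60; inactive = the rest.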

Target: Prostaglandin E2 receptor EP2 subtype (Homo sapiens) (UniProt P43116)
Sequence (P43116 whole entry, looked up): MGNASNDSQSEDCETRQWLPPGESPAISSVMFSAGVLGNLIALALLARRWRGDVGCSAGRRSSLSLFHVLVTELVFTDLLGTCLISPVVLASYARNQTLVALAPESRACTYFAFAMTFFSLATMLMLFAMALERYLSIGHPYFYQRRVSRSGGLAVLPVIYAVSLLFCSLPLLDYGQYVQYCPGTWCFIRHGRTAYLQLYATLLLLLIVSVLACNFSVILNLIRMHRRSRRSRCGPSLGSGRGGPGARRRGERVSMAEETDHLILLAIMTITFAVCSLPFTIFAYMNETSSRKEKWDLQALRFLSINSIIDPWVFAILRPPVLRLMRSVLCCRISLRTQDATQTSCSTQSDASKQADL
Experiment: EP2 receptor modulators, cAMP readout, primary screen, cell-based, HTRF cAMP, PGE2 stimulation (AID 940);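 also: rat C6 glioma line stably carrying human EP2 under a CMV promoter; the protocol text gives 20 µM as final concentration; 100% = response of wells given 1 µM PGE2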
Details: EP2-expressing cells, cAMP HTRF FRET, PGE2 co-stimulation; at 25 µM; active compounds read high

| Structure (SMILES) | induction |
| --- | --- |
| CC(=O)Nc1ccc(NC(=O)CN2CCCC(C)C2)c(Cl)c1 (stereo not drawn) | -9.9% |
| COC(=O)c1c(NC(=O)C2CC2)sc(C(=O)Nc2cc(C)ccc2C)c1C | -75.5% |
| COc1cccc(-c2cnc(OC(C)(C)C)nc2OC(C)(C)C)c1 | 62% (active) |
| COC(=O)C1=C(C)N(C)C(=S)NC1c1ccccc1 (stereo not drawn) | -3.11% |
| CC(C)c1nc(N2CCOCC2)c(C#N)c2c1COC(C)(C)C2 | -103% |
| Cc1ccccc1N(C(=O)c1ccco1)C(C(=O)NC1CCCC1)c1ccco1 (stereo not drawn) | 15% |
| COc1ccc(NCc2nnc(SCC(=O)Nc3ccccc3OC)n2C)cc1 | -42.3% |
| C=CCn1cnc2sc(C)c(-c3ccc(Cl)cc3)c2c1=O | 72.1% (active) |
| CCn1c2cc(C)sc2c2cnn(CC(=O)Nc3ccc(F)cc3)c(=O)c21 | -32.1% |
| O=C(CN1C(=O)C2CCCN2S(=O)(=O)c2ccccc21)NCCc1ccccc1 (stereo not drawn) | -13.3% |
| Cc1cc(C)nc(N2CCC(C(=O)NCC(N)=O)CC2)n1 | -4.46% |
| NNC(=O)COc1ccc(C2SCCS2)cc1 | -9.97% |
| Cc1noc(C)c1CSCC(=O)Nc1nc2ccc(Oc3ccccc3)cc2s1 | -9.73% |
| Cc1ccc(C(=O)c2c(NC(=O)c3ccncc3)sc3c2CCCC3)cc1 | 68.7% (active) |
| COc1ccc(CNC(=O)CCSc2nc(-c3ccco3)cc(C(F)(F)F)n2)cc1OC | -21.3% |
| CC(C)n1c(=O)oc2cc(S(=O)(=O)N3CCCC(C(N)=O)C3)ccc21 (stereo not drawn) | -51.2% |
| COc1ccc(CN2CCCCC2C)cc1OC (stereo not drawn) | 1.32% |
| COC(=O)CSc1nnc(CSc2nc(C)cc(C)n2)n1-c1ccc(C)cc1 | -20.7% |
| CCCN(CC)c1nc2c(C)cccn2c(=O)c1/C=C1\SC(=S)N(CCCOC)C1=O | 23% |
| O=C(Cn1nc(-c2ccncc2)oc1=O)N1CCCCC1 | -10.9% |
| COC(=O)c1ccc(S(=O)(=O)NCc2ccccc2)n1C | 70.4% (active) |

| Structure (SMILES) | induction |
| --- | --- |
| Cc1cc(C)cc(NS(=O)(=O)c2ccc(Oc3ncc(C(F)(F)F)cc3Cl)cc2)c1 | 57.5% |
| O=C(Nc1ccccc1N1CCCCC1)c1cccc(F)c1 | 66.7% (active) |
| NC(=O)CNC(=O)C1CCCN(c2ncccn2)C1 (stereo not drawn) | 14.7% |
| CCOc1ccc(-c2nnc(-c3ccco3)o2)cc1 | -1.22% |
| CCOC(=O)c1c(C2CC2)csc1NC(=O)CSCc1c(C)noc1C | 75.9% (active) |
| CCOc1ccc(/C=N/NC(N)=S)cc1 | -0.15% |
| COc1ccc2cc(C)c3nn(CC(=O)N4CCC(C)CC4)c(=O)n3c2c1 | -70.2% |
| Cc1ccc(OCCCn2c(=O)oc3ccccc32)cc1 | -12.8% |
| CCn1c(COc2ccc(Br)cc2)nnc1SCC(=O)NCc1ccccc1 | 19.8% |
| O=C(c1cccs1)N1CCCC(c2nc(-c3ccc(F)cc3)no2)C1 (stereo not drawn) | -45.6% |
| CCN(CC)CCN(Cc1cc2cccc(C)c2[nH]c1=O)C(=S)NCCOC | -15.8% |
| Nc1cc(-c2ccco2)nn(CC(=O)NCc2ccccc2)c1=O | 4.9% |
| CCOC(=O)C1=C(CN2CCc3ccccc32)NC(=O)NC1c1cccc([N+](=O)[O-])c1 (stereo not drawn) | 64.5% (active) |
| COc1ccc(C2CC(c3cccs3)=NN2C(=O)CSc2nnc(N)s2)cc1OC (stereo not drawn) | -1.37% |
| CCOC(=O)C(C)NC(=O)c1cc2ccc(F)cc2[nH]1 (stereo not drawn) | -92.7% |
| COc1cc(-c2nc3cnccn3c2NCC2CCCO2)ccc1O (stereo not drawn) | -29.6% |
| CSc1nc(O)c(C2CCCCC2)c(=O)[nH]1 | -1.22% |
| COc1cc(C2C(C#N)=C(N)Oc3c2c(C)nn3-c2ccccc2)ccc1OCC#N (stereo not drawn) | -22.9% |
| COc1ccc(-c2csc(N3N=C(C)CC3=O)n2)cc1 | -82.9% |
| O=c1oc2ccccc2cc1-c1csc(Nc2cccc(O)c2)n1 | -123% |
| CCC(C)(C)n1nnnc1CN(Cc1ccc(F)cc1)Cc1cc2cc(C)cc(C)c2[nH]c1=O | 29.1% |

| Structure (SMILES) | induction |
| --- | --- |
| COCCNCC(=O)N1CCc2ccccc21 | 10.7% |
| Cc1ccc(C)c(NC(=O)c2ccc3nccnc3c2)c1 | -54% |
| c1csc(-c2cn3c(n2)SCC3)c1 | -16.2% |
| CCOC(=O)CC(=O)CSc1nc(-c2ccccc2)cc(-c2ccc(Cl)cc2)c1C#N | 9.52% |
| CCn1nnnc1SCC(=O)Nc1cccc(C(C)=O)c1 | -7.36% |
| O=C(NCCO)C(=O)NCC1COc2ccccc2O1 (stereo not drawn) | -12.4% |
| CC(C)Oc1c(Br)cc(Br)cc1/C=N/NC(N)=S | 62% (active) |
| N#Cc1c(-c2ccc(F)cc2)cc(C2CC2)nc1SCC(=O)c1cccs1 | 63% (active) |
| CCN1CCN(c2c(Cl)cccc2NC(=O)c2ccc(Br)o2)CC1 | 74.4% (active) |
| COc1ccccc1N1N=C(c2cccs2)CC1c1ccccc1 (stereo not drawn) | 38.4% |
| Cc1cc(C#N)c(SCC(N)=O)nc1-c1ccc(F)cc1 | 65.8% (active) |
| CC(C)[C@H](Cn1nc(-c2cccs2)ccc1=O)NC(=O)Cn1cnc2ccccc2c1=O | -6.72% |
| Cc1ccc2nc(NC(=O)c3c(O)c4cccc5c4n(c3=O)CC5)sc2c1 | -11.9% |
| CCS(=O)(=O)N1CCN(c2nc3ccccc3s2)CC1 | -84.9% |
| CCOC(=O)c1sc2nc(C)nc(SCC(N)=O)c2c1C | 9.11% |
| COc1cccc(/C(O)=C2/C(=O)C(=O)N(CCN(C)C)C2c2ccco2)c1 (stereo not drawn) | 2.05% |
| Cc1ccccc1OCCCC(=O)Nc1nnc(C2CCCCC2)s1 | -40.5% |
| CC(C)(C)C(=O)c1cn(CC(=O)N2CCCCC2)c2ccccc12 | -9.2% |
| O=C(NCc1nc(-c2cccnc2)n[nH]1)C(c1ccccc1)C1CCCCC1 (stereo not drawn) | 24.6% |
| Cc1ccc(CC(=O)NCc2ccco2)cc1 | 8.03% |
| O=C(Nc1ccccc1N1CCCCC1)c1ccc2nccnc2c1 | 87.1% (active) |
